# Values joined by “and” are separate entries in the source; they are usually repeats but may differ in a detail not shown here. Equal values may be shown once. ± gives the standard deviation of the averaged measurements.
# What was measured:
# Conditions in all cases: concentration: 10 µM; 24 h
# HCC1569 [1] = test: cell number relative to DMSO (% of DMSO); higher = more cells (less growth inhibition / toxicity)
# Outline: (§1)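 Cells were seeded at 800 per well in 384-well plates with RPMI containing 10% FBS; both HCC1569 and TDF lines were used. Compounds were added at 10 µM for 24 h at 37 °C, in triplicate, before fixation in 3.7% formaldehyde and staining with a rabbit anti-H1.0 antibody, an AlexaFluor 647 secondary and DAPI. H1.0 nuclear intensity or cell number is reported as percent of the plate control using the median of replicates, and HCC1569 values were smoothed for positional effects.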
# TDF [2] = test: as above
# Outline: as §1
# TDF [3] = test: H1.0 immunofluorescence intensity relative to DMSO (% of DMSO); higher = stronger H1.0 induction, active = 120 or more
# Outline: as §1
# HCC1569 [4] = test: H1.0 immunofluorescence intensity relative to DMSO (% of DMSO); higher = stronger H1.0 induction, active = 140 or more
# Outline: as §1
# 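For H1.0 immunofluorescence intensity relative to DMSO in this document: TDF is a line of transformed human dermal fibroblasts of mesenchymal origin.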
# 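For cell number relative to DMSO in this document: TDF denotes transformed human dermal fibroblasts of mesenchymal origin.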
SMILES,cell number (HCC1569 [1]),cell number (TDF [2]),H1.0 immunofluorescence intensity (TDF [3]),H1.0 immunofluorescence intensity (HCC1569 [4])
COc1ccccc1OCC(O)CN1CCN(CC(=O)Nc2c(C)cccc2C)CC1.Cl.Cl (configuration not stated) [Ranolazine dihydrochloride],104,107,97.9 (inactive),99.9 (inactive)
CCCCCCCCOC(=O)C=Cc1ccc(O)c(O)c1 [n-Octyl caffeate],54.1,78.8,93.6 (inactive),120 (inactive)
COc1ccc(C(=O)Nc2sc3c(c2C(N)=O)CCCC3)cc1OC,98.8,109,94.4 (inactive),121 (inactive)
CC12CCC3c4ccc(O)cc4CCC3C1CCC2O (stereo not drawn) [beta-Estradiol],90.6,89.3,101 (inactive),95.3 (inactive)
CCCS(=O)(=O)Nc1ccc(F)c(C(=O)c2c[nH]c3ncc(Cl)cc23)c1F,96.8,92.9,105 (inactive),111 (inactive)
CCOC(=O)c1cnc2c(cnn2CC)c1NN=C(C)C [Etazolate],102,108,95.6 (inactive),103 (inactive)
Cl.N=C(N=C(N)N)N1CCOCC1 [Moroxydine.HCl],106,120,98.7 (inactive),88.6 (inactive)
Cc1nc2sccn2c(=O)c1CCN1CCC(=C(c2ccccc2)c2ccc(F)cc2)CC1 [Diacylglycerol kinase inhibitor I],87.2,111,96 (inactive),118 (inactive)
CN1CCN2c3ccccc3Cc3ccccc3C2C1.Cl (configuration not stated) [Mianserin hydrochloride],105,101,95.5 (inactive),98.4 (inactive)
O=C(Nc1cccc(Nc2nccc(Nc3cccc(C(F)(F)F)c3)n2)c1)C1CC1 [Aurora Kinase Inhibitor III],63 ± 1.4,35.8 ± 3.4,129 (active),247 (active)
O=C(O)c1cccnc1C(=O)O [Quinolinic acid],106,102,90.7 (inactive),99.9 (inactive)
CCCCCCCCC=CCCCCCCCCCCCC(=O)O [13(E)-Docosenoic acid],104,108,96 (inactive),101 (inactive)
"Cc1cccc(C(=O)NCN2CCN(c3ccccc3C#N)CC2)c1.O=C(O)C=CC(=O)O [PD 168,077 maleate]",105,107,97.3 (inactive),99.3 (inactive)
Cc1ccc(NC(=O)c2cccc(N(C)C)c2)cc1NC(=O)c1ccc(O)cc1,92.1 and 95.3,100 and 94.1,96.7 (inactive) and 105 (inactive),110 (inactive) and 119 (inactive)
N#CC(=Cc1ccc(O)c(O)c1)C(=O)NCCCc1ccccc1 [Tyrphostin AG 555],79.8,90.7,88.6 (inactive),107 (inactive)
O=P(O)(O)C(Cl)(Cl)P(=O)(O)O [Clodronic acid],101,103,88.3 (inactive),102 (inactive)
CC1CNCCN1S(=O)(=O)c1cccc2cnccc12.Cl.Cl (configuration not stated),101,105,88.4 (inactive),83 (inactive)
CCC=CCC(O)C=CC=CCC=CCC=CCCCC(=O)O (configuration not stated),105,102,98.8 (inactive),94.3 (inactive)
"CCCCCC(O)C=CC1C(O)CC(O)C1CC=CCCCC(=O)O (configuration not stated) [9b,11a Prostaglandin F2]",100,98,93.3 (inactive),97.5 (inactive)
"NC(N)=NC(=O)c1nc(Cl)c(N2CCCCCC2)nc1N [5-(N,N-hexamethylene)amiloride]",96,85.1,113 (inactive),100 (inactive)
Ic1cccc(CSc2nnc(-c3ccncc3)o2)c1 [GSK-3b Inhibitor II],93.5,106,102 (inactive),117 (inactive)
"C=CCn1c(=O)c2c(nc(-c3ccc(S(=O)(=O)O)cc3)n2C)n(C)c1=O [1-Allyl-3,7-dimethyl-8-p-sulfophenylxanthine]",102,108,99.2 (inactive),105 (inactive)
Cc1oncc1C(=O)Nc1ccc(C(F)(F)F)cc1 [Leflunomide],103 ± 3.5,107 ± 3.5,97.1 (inactive),101 (inactive)

# Reference: the supplement of paper PMC7156485
